{
  "source": "the supplement of paper PMC8728848",
  "binders": {"B1": {"name": "Gal 3 (Homo sapiens), P17931 (protein)", "chain": "MADNFSLHDALSGSGNPNPQGWPGAWGNQPAGAGGYPGASYPGAYPGQAPPGAYPGQAPPGAYHGAPGAYPGAPAPGVYPGPPSGPGAYPSSGQPSAPGAYPATGPYGAPAGPLIVPYNLPLPGGVVPRMLITILGTVKPNANSILDFQRGNDVAFHFNPRFNENNRRVIVCNTKLDNNWGREERQSVFPFESGKPFKIQVLVEPDHFKVAVNDAHLLQYNHRVKKLNEISKLGISGDIDLTSASYTMI"}},
  "assay_in_all_cases": "glycan array binding signal (z-score within array); higher = stronger binding",
  "details_in_all_cases": "glycan notation: IUPAC condensed, linker removed; mutation: R144S",
  "key": {"[1]": {"target": "Fuc(a1-2)Gal(b1-3)GlcNAc(b1-3)[Fuc(a1-3)[Gal(b1-4)]GlcNAc(b1-6)]Gal(b1-4)Glc", "procedure,_shortened": "(§1)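 Columns mapping to the same glycan were averaged after glycan names were converted to IUPAC-condensed notation. The data come from 3228 arrays in the Consortium for Functional Glycomics database, limited to those with an available protein sequence. Binding is reported as a within-array Z-score averaged across arrays of one protein sequence and across linkers.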"}, "Fuc(a1-2)Gal(b1-4)Glc6S": {"target": "Fuc(a1-2)Gal(b1-4)Glc6S", "procedure,_shortened": "as §1"}, "[2]": {"target": "Fuc(a1-2)Gal(b1-4)GlcNAc6S", "procedure,_shortened": "as §1"}, "[3]": {"target": "Fuc(a1-2)Gal(b1-4)[Fuc(a1-3)]GlcNAc(b1-3)Gal(b1-4)[Fuc(a1-3)]GlcNAc", "procedure,_shortened": "as §1"}, "[4]": {"target": "Fuc(a1-2)[Gal(a1-3)]Gal(b1-3)GlcNAc(b1-2)Man(a1-3)[Fuc(a1-2)[Gal(a1-3)]Gal(b1-3)GlcNAc(b1-2)Man(a1-6)]Man(b1-4)GlcNAc(b1-4)GlcNAc", "procedure,_shortened": "as §1"}, "[5]": {"target": "Fuc(a1-2)[Gal(a1-3)]Gal(b1-4)GlcNAc(b1-2)Man(a1-3)[Fuc(a1-2)[Gal(a1-3)]Gal(b1-4)GlcNAc(b1-2)Man(a1-6)]Man(b1-4)GlcNAc(b1-4)GlcNAc", "procedure,_shortened": "as §1"}, "[6]": {"target": "Fuc(a1-2)[GalNAc(a1-3)]Gal(b1-3)GlcNAc(b1-2)Man(a1-3)[Fuc(a1-2)[GalNAc(a1-3)]Gal(b1-3)GlcNAc(b1-2)Man(a1-6)]Man(b1-4)GlcNAc(b1-4)GlcNAc", "procedure,_shortened": "as §1"}, "[7]": {"target": "Fuc(a1-2)[GalNAc(a1-3)]Gal(b1-4)GlcNAc(b1-2)Man(a1-3)[Fuc(a1-2)[GalNAc(a1-3)]Gal(b1-4)GlcNAc(b1-2)Man(a1-6)]Man(b1-4)GlcNAc(b1-4)GlcNAc", "procedure,_shortened": "as §1"}, "[8]": {"target": "Fuc(a1-2)[GalNAc(a1-3)]Gal(b1-4)GlcNAc(b1-3)Gal(b1-4)GlcNAc(b1-3)Gal(b1-4)GlcNAc", "procedure,_shortened": "as §1"}, "[9]": {"target": "Fuc(a1-2)[GalNAc(a1-3)]Gal(b1-4)[Fuc(a1-3)]GlcNAc", "procedure,_shortened": "as §1"}, "[10]": {"target": "Fuc(a1-3)[Gal3S(b1-4)]GlcNAc", "procedure,_shortened": "as §1"}, "[11]": {"target": "Gal(a1-4)Gal(b1-3)GlcNAc(b1-2)Man(a1-3)[Gal(a1-4)Gal(b1-3)GlcNAc(b1-2)Man(a1-6)]Man(b1-4)GlcNAc(b1-4)GlcNAc", "procedure,_shortened": "as §1"}, "Gal(a1-4)Gal(b1-4)Glc": {"target": "Gal(a1-4)Gal(b1-4)Glc", "procedure,_shortened": "as §1"}, "[12]": {"target": "Gal(b1-3)GalNAc(a1-3)[Fuc(a1-2)]Gal(b1-4)GlcNAc", "procedure,_shortened": "as §1"}, "[13]": {"target": "Gal(b1-3)GlcNAc(b1-3)Gal(b1-4)GlcNAc(b1-6)[Gal(b1-3)GlcNAc(b1-3)]Gal(b1-4)Glc", "procedure,_shortened": "as §1"}, "[14]": {"target": "Gal(b1-3)[Fuc(a1-4)]GlcNAc(b1-3)Gal(b1-4)[Fuc(a1-3)]GlcNAc", "procedure,_shortened": "as §1"}, "[15]": {"target": "Gal(b1-3)[Neu5Ac(a2-6)]GalNAc", "procedure,_shortened": "as §1"}, "[16]": {"target": "Gal(b1-4)GalNAc(a1-3)[Fuc(a1-2)]Gal(b1-4)GlcNAc", "procedure,_shortened": "as §1"}, "[17]": {"target": "Gal(b1-4)GlcNAc(b1-3)[Gal(b1-4)GlcNAc(b1-6)]Gal(b1-4)GlcNAc", "procedure,_shortened": "as §1"}, "Gal3S(b1-4)GlcNAc6S": {"target": "Gal3S(b1-4)GlcNAc6S", "procedure,_shortened": "as §1"}, "GalNAc(a1-3)Gal": {"target": "GalNAc(a1-3)Gal", "procedure,_shortened": "as §1"}, "[18]": {"target": "GalNAc(b1-3)Gal(a1-4)Gal(b1-4)GlcNAc(b1-3)Gal(b1-4)Glc", "procedure,_shortened": "as §1"}, "GalNAc(b1-3)GalNAc": {"target": "GalNAc(b1-3)GalNAc", "procedure,_shortened": "as §1"}, "[19]": {"target": "GlcNAc(a1-4)Gal(b1-4)GlcNAc(b1-3)Gal(b1-4)Glc", "procedure,_shortened": "as §1"}, "[20]": {"target": "GlcNAc(b1-2)[GlcNAc(b1-4)]Man(a1-3)[GlcNAc(b1-2)Man(a1-6)]Man(b1-4)GlcNAc(b1-4)GlcNAc", "procedure,_shortened": "as §1"}, "[21]": {"target": "GlcNAc(b1-3)Gal(b1-3)GalNAc", "procedure,_shortened": "as §1"}, "GlcNAc(b1-3)Gal(b1-4)Glc": {"target": "GlcNAc(b1-3)Gal(b1-4)Glc", "procedure,_shortened": "as §1"}, "[22]": {"target": "GlcNAc(b1-3)Gal(b1-4)GlcNAc", "procedure,_shortened": "as §1"}, "Man(a1-3)[Man(a1-6)]Man": {"target": "Man(a1-3)[Man(a1-6)]Man", "procedure,_shortened": "as §1"}, "[23]": {"target": "Neu5Ac(a2-3)Gal(b1-4)GlcNAc6S", "procedure,_shortened": "as §1"}, "[24]": {"target": "Neu5Ac(a2-3)Gal(b1-4)[Fuc(a1-3)]GlcNAc(b1-6)[Neu5Ac(a2-3)Gal(b1-3)]GalNAc", "procedure,_shortened": "as §1"}, "[25]": {"target": "Neu5Ac(a2-3)GalNAc(b1-4)GlcNAc", "procedure,_shortened": "as §1"}, "Neu5Ac(a2-6)GalNAc": {"target": "Neu5Ac(a2-6)GalNAc", "procedure,_shortened": "as §1"}, "[26]": {"target": "Neu5Gc(a2-3)Gal(b1-3)GlcNAc", "procedure,_shortened": "as §1"}, "[27]": {"target": "Neu5Gc(b2-6)Gal(b1-4)GlcNAc", "procedure,_shortened": "as §1"}},
  "note": "The full list was thinned out, with the strongest signals kept by preference.",
  "data": [
    {"binder": "B1", "values": [
      {"measurement": "glycan array binding signal (z-score)", "setting": "[1]", "result": 0.343},
      {"measurement": "glycan array binding signal (z-score)", "setting": "Fuc(a1-2)Gal(b1-4)Glc6S", "result": -0.313},
      {"measurement": "glycan array binding signal (z-score)", "setting": "[2]", "result": 0.788},
      {"measurement": "glycan array binding signal (z-score)", "setting": "[3]", "result": -0.357},
      {"measurement": "glycan array binding signal (z-score)", "setting": "[4]", "result": 4.81},
      {"measurement": "glycan array binding signal (z-score)", "setting": "[5]", "result": 5.46},
      {"measurement": "glycan array binding signal (z-score)", "setting": "[6]", "result": 6.11},
      {"measurement": "glycan array binding signal (z-score)", "setting": "[7]", "result": 5.95},
      {"measurement": "glycan array binding signal (z-score)", "setting": "[8]", "result": 4.99},
      {"measurement": "glycan array binding signal (z-score)", "setting": "[9]", "result": -0.356},
      {"measurement": "glycan array binding signal (z-score)", "setting": "[10]", "result": -0.359},
      {"measurement": "glycan array binding signal (z-score)", "setting": "[11]", "result": -0.361},
      {"measurement": "glycan array binding signal (z-score)", "setting": "Gal(a1-4)Gal(b1-4)Glc", "result": -0.359},
      {"measurement": "glycan array binding signal (z-score)", "setting": "[12]", "result": 4.94},
      {"measurement": "glycan array binding signal (z-score)", "setting": "[13]", "result": 0.34},
      {"measurement": "glycan array binding signal (z-score)", "setting": "[14]", "result": -0.357},
      {"measurement": "glycan array binding signal (z-score)", "setting": "[15]", "result": -0.352},
      {"measurement": "glycan array binding signal (z-score)", "setting": "[16]", "result": 5.09},
      {"measurement": "glycan array binding signal (z-score)", "setting": "[17]", "result": 1.2},
      {"measurement": "glycan array binding signal (z-score)", "setting": "Gal3S(b1-4)GlcNAc6S", "result": -0.288},
      {"measurement": "glycan array binding signal (z-score)", "setting": "GalNAc(a1-3)Gal", "result": -0.354},
      {"measurement": "glycan array binding signal (z-score)", "setting": "[18]", "result": 0.182},
      {"measurement": "glycan array binding signal (z-score)", "setting": "GalNAc(b1-3)GalNAc", "result": -0.354},
      {"measurement": "glycan array binding signal (z-score)", "setting": "[19]", "result": -0.356},
      {"measurement": "glycan array binding signal (z-score)", "setting": "[20]", "result": -0.341},
      {"measurement": "glycan array binding signal (z-score)", "setting": "[21]", "result": -0.356},
      {"measurement": "glycan array binding signal (z-score)", "setting": "GlcNAc(b1-3)Gal(b1-4)Glc", "result": -0.36},
      {"measurement": "glycan array binding signal (z-score)", "setting": "[22]", "result": -0.358},
      {"measurement": "glycan array binding signal (z-score)", "setting": "Man(a1-3)[Man(a1-6)]Man", "result": -0.354},
      {"measurement": "glycan array binding signal (z-score)", "setting": "[23]", "result": -0.365},
      {"measurement": "glycan array binding signal (z-score)", "setting": "[24]", "result": -0.352},
      {"measurement": "glycan array binding signal (z-score)", "setting": "[25]", "result": -0.363},
      {"measurement": "glycan array binding signal (z-score)", "setting": "Neu5Ac(a2-6)GalNAc", "result": -0.364},
      {"measurement": "glycan array binding signal (z-score)", "setting": "[26]", "result": -0.363},
      {"measurement": "glycan array binding signal (z-score)", "setting": "[27]", "result": -0.358}
    ]}
  ]
}
